The campaign covered roughly 290,000 compounds. About 11,000 (3.8%) were called active. This is one part of a sample in which actives are shown more often than they occur.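 How the source made its calls: active means mean replicate inhibition above about 79%, with every replicate also reaching it (limit read from the data); inconclusive means only one of the two criteria met; inactive means mean below limit and not every replicate reaching it.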
Each molecule was assayed against FAD-linked sulfhydryl oxidase ALR (Homo sapiens) (UniProt P55789) (assay: inhibitors of human ALR sulfhydryl oxidase, primary screen, biochemical, H2O2 detection, HRP-luminol luminescence, single point (AID 485317)). Settings: purified ALR, DTT oxidation, hits give high values, concentration not given here.
FAD-linked sulfhydryl oxidase ALR (Homo sapiens), sequence (P55789 whole entry, looked up): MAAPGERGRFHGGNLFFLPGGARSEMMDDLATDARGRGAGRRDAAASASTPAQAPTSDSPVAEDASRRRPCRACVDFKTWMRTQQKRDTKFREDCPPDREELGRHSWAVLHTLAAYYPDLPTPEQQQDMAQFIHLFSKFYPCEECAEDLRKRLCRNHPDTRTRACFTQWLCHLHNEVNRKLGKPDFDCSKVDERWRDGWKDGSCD

inhibition, inactive:
CCCN(CC1CC1)C(=O)COC(=O)c1ccc(C)cc1O 5.02%
Cn1c(Cc2cccc3ccccc23)nnc1SCC(=O)N1CCN(c2cccc(Cl)c2)CC1 -3.36%
COc1ccc(CC(=O)NC(C)CCc2ccccc2)cc1 (centres undefined) -14.5%
COc1ccc(-c2n[nH]c(C)c2-c2ccc(OC)c(OC)c2)c(O)c1 25.6%
CC(=O)C(CC(=O)N1CCCC1)C(=O)Nc1ccc(Cl)cc1 (centres undefined) 23.9%
C=C1CCC(N(O)c2cc(C)on2)C(=C)CCC2C1CC2(C)C (centres undefined) 4.12%
CCOc1ccc(C(C)=O)cc1COC(=O)CN1C(=O)NC2(CCCC2)C1=O -0.483%
Cc1ccc(S(=O)(=O)N2[C@@H](c3cccc4ccccc34)C(C(=O)O)=C[C@H]2C(C)(C)C)cc1 9.1%
Cc1cc(C)cc(OCC(=O)Nc2ccc(N3CCOCC3)cc2N2CCOCC2)c1 7.88%
CCCCN(C(=O)c1ccc2ccccc2c1)c1c(N)n(CCCC)c(=O)[nH]c1=O -4.16%
O=C1CCc2cc(S(=O)(=O)Nc3ccc(C(F)(F)F)cc3)cc3c2N1CC3 -0.668%
Cc1occc1C(=O)Nc1cccc(S(=O)(=O)N2CCOCC2)c1 -1.99%
COC(=O)C1=C(C)N(c2ccc(Br)cc2)C(=O)/C1=C\c1ccco1 3.31%
Brc1cnc2ccccc2c1N1CCCCC1 -0.469%
COc1cccc2[nH]c(C(=O)NCCc3ccccc3)cc12 -7.11%
O=c1cnnc(Nc2ccccc2)[nH]1 1.2%
O=C(NCCS(=O)(=O)N1CCN(c2ccc(F)cc2)CC1)c1ccc2c(c1)OCO2 1.71%
Cc1ccc(NC(=O)CSc2nc(CSc3ccc(C)cc3)cc(=O)[nH]2)cc1 6.9%
Cc1ccc(NC(=O)C2CCC(C(C)(C)C)CC2)cc1S(=O)(=O)N1CCOCC1 (centres undefined) -0.467%
COc1cc(/C=C(\C#N)C(=O)Nc2ccc3ccccc3c2)c([N+](=O)[O-])cc1OC -17.7%
O=C1OC[C@@H]2CCCN2C(=O)[C@H](CC(=O)N(CCO)Cc2ccccc2)C/C=C\CC[C@@H]1Cc1ccc(F)cc1 -10.6%
CSC(=S)N/N=C/c1c[nH]c2ccccc12 64.4%
Cn1c(-c2sccc2OCc2cccc(C(F)(F)F)c2)n[nH]c1=S 1.68%
O=C(Nc1ccc(C(F)(F)F)cc1)c1cccc(-n2cnnn2)c1 -5.63%
CC(NC(=O)c1ccccc1F)c1cccc2ccccc12 (centres undefined) -16.5%
O=C1CSC(c2ccccc2)N1c1nc(-c2ccc(Cl)cc2Cl)cs1 (centres undefined) -3%
CCOc1ccc2oc(C(=O)N(CC)CC(=O)Nc3ccc(NC(C)=O)cc3)c(C)c2c1 -6.04%
CN=C(Nc1cccc(S(=O)(=O)N2CCOCC2)c1)c1ccccc1 -1.77%
Cc1nn(Cc2ccccc2)c(C)c1C(=O)NCCCN1CCCC1=O -2.84%
COc1cccc(C(=O)OCC(=O)c2[nH]c(C)c(C(C)=O)c2C)c1 -3.4%
S=C(NCCc1ccccc1)Nc1ccccc1 12.6%
O=C(NCc1ccccc1)C1=C[C@@H](c2ccccc2)C[C@@H](OCCCCO)O1 -16.2%
O=C(OCC(=O)N1CCN(C(=O)c2ccco2)CC1)c1c(Cl)cccc1Cl -7.05%
O=C(NCCc1ccc(F)cc1)c1ccc2nccnc2c1 -6.27%
CC(C)(C)S(=O)(=O)c1ccccc1-c1noc(-c2ccccc2)c1C(N)=O -2.96%
Nc1ccc(Nc2ccccc2)cc1 -2.25%
COc1ccc(C)cc1NC(=O)CCCN1C(=O)NC(C)(C)C1=O 0.111%
Cc1ccc(CN2CCN(c3ccccc3Cl)CC2)o1 2%
Cc1cc(-c2nnc(SCC(=O)Nc3ccc(F)cc3)n2N)n[nH]1 -1.02%
CN(C)C(CNC(=O)CCCOc1ccccc1)c1ccco1 (centres undefined) 3.18%
Cc1cc(C(=O)OCC(=O)Nc2ccccc2Cl)c(C)o1 -4%
O=C(NCCc1ccc(C(F)(F)F)cc1)c1ccc2c(c1)OCO2 -2.72%
CSCC[C@H](NC(=O)N1CCn2c1nc1ccccc12)C(=O)NCc1ccc2c(c1)OCO2 -4.75%
COc1cccc(NC(=O)CCc2nnc3ccc(N4CCC(C)CC4)nn23)c1 -1.49%
CN(CC(=O)NCCc1ccc(S(N)(=O)=O)cc1)CC(=O)Nc1ccc(F)c(F)c1F -4.6%
COc1ccc(OC)c(S(=O)(=O)N2CCCC(C(=O)N3CCC(C(N)=O)CC3)C2)c1 (centres undefined) -3%
NS(=O)(=O)c1ccc(NC(=O)COC(=O)C2(c3ccc(F)cc3)CCCC2)cc1 -14.8%
N#Cc1ccc(C2=CC(=O)C[C@H](c3ccc(Cl)cc3)C2)cc1 -5.77%
CC1CCN(C(=O)c2cccc(S(=O)(=O)N3CCCc4ccccc43)c2)CC1 -15.4%
S=c1[nH]nc(-c2ccco2)n1/N=C/c1ccc(Br)s1 68.5%
Cc1ccc(Cn2ccc(NC(=O)C3C4CCC(C4)C3C(=O)O)n2)cc1 (centres undefined) 1.86%
O=[N+]([O-])c1cccc(Nc2c3ccccc3nc3ccccc23)c1 -6.1%
Cc1[nH]n(-c2ccc([N+](=O)[O-])cc2)c(=O)c1C=NCCN1CCN(C(=O)c2ccccc2F)CC1 -0.584%
CC(=O)Nc1cccc(C(=O)OCC(=O)c2ccc3c(c2)OCO3)c1 -2.29%
COc1ccc(NC(=O)C2CCCN(S(=O)(=O)c3cccc4cccnc34)C2)cc1OC (centres undefined) -28.5%
Cc1nc2ccccc2n1CC(=O)N/N=C/c1cccnc1 -8.97%
Cc1c(C)c(C)c(S(=O)(=O)NCCc2ccccn2)c(C)c1C 3.53%
COc1cc2ccccc2cc1C(=O)Nc1ccc(N2CCOCC2)cc1 -0.59%
CC(=O)NC12CC3CC(C1)CC(C(=O)N1CCN(C(=O)c4ccco4)CC1)(C3)C2 -2.95%
COCCn1c(C)cc(C(=O)CN2c3cccc4cccc(c34)S2(=O)=O)c1C -28.9%
Cc1cccc(CSc2nnc(C)c(=O)n2N)c1 -4.99%
C#CCNC(=O)[C@H](Cc1ccc(C(=O)c2ccccc2)cc1)NC(=O)OC(C)(C)C -2.67%
CCC(O)C1CCN(Cc2cn(-c3ccc(OC)cc3)nc2-c2cccc(F)c2)CC1 (centres undefined) -36.1%
CCOc1ccc(Br)cc1S(=O)(=O)Nc1ccc(S(=O)(=O)Nc2cc(C)on2)cc1 13.7%
COc1ccc(NC(=O)CSc2nc3ccccc3c(=O)n2C)cc1 -13.7%
CCOC(=O)c1cc(-c2ccccc2C)n(Cc2cc(C)no2)n1 0.367%
NC(=O)c1oc2ccccc2c1NC(=O)Cc1ccccc1 -7.38%
O=C(c1ccc(S(=O)(=O)NCc2ccco2)cc1)N1CCN(c2ccccc2)CC1 33.8%
Oc1c(C=Nc2cccc3nsnc23)ccc2ccccc12 25.2%
CCC(C)NC(=O)c1ccc(NC(=O)CC2SC(N3CCCCC3)=NC2=O)cc1 (centres undefined) -5.35%
Cc1ccc(-c2n[nH]c(=S)n2/N=C/c2cc3c(cc2[N+](=O)[O-])OCO3)cc1 -5.58%

inhibition, active:
CN1CCN(CCC(=O)N/N=C/C=C2\N(C)c3ccccc3C2(C)C)CC1 99%
O=C(CCc1[nH]c2ccccc2c1Sc1ccccc1)N(CCO)CCO 99%
C=CCn1c(Cn2nnc3ccccc32)nnc1SCC(=O)N/N=C/c1cc(Br)cc(OC)c1O 98.4%
Cc1ccc(-n2ncc3c(Nc4cccc(C(=O)O)c4)ncnc32)cc1 94%
OCCn1c(-c2ccccc2)csc1=Nc1ccccc1 99%
Nc1nc(SCC(=O)NNc2c(Cl)cc(Cl)cc2Cl)n[nH]1 95.6%
Nc1ccc(OCC(O)C[n+]2ccc(CCS(=O)(=O)[O-])cc2)cc1 (centres undefined) 98.1%
COc1ccc(N2CCC(N3CCN(C)C(CCO)C3)CC2)cc1 (centres undefined) 86.4%
CSc1nnc(-c2ccncc2)n1CCCN1CCCC1=O 98.1%
CCCc1nnc(SCC(=O)Nc2ccc(C(=O)OCC)cc2)o1 99.2%
Cc1ccc(O)c(CNc2nc3ccccc3n2C)c1 90.7%
CCN1C(=O)c2cccc3c(N)ccc1c23 99.2%
O=C(CSc1nc2nccnc2c(=O)n1Cc1cccs1)Nc1ccccc1F 98.7%
Cc1ccccc1NC(=O)CNc1ccccc1N1CCCCC1 87.1%
CCOC(=O)c1sc(NC(=O)CSc2nc(O)c(Cc3ccccc3)c(=O)[nH]2)nc1C 98.6%
Fc1ccc(-c2ccc(-c3nn4c(-c5ccco5)nnc4s3)o2)cc1 98.5%
COc1ccc(C(=O)/C=C/c2ccc(-c3ccccc3)cc2)cc1CSCC(=O)O 99.2%
Nn1c(SCC(=O)Nc2nccs2)nncc1=O 98.8%
